Screening results: PubChem BioAssay, The Scripps Research Institute Molecular Screening Center
A selection: hits, their analogues and other compounds. The true share with any hit is near 1.1%.
HTR5A ag: HTR5A agonism, opioid heterodimer counter-screen | HTR5A agonist assay, luminescence, cell-based | AID 504692 | P47898 | activation, % at 9.3 µM | 0.61% of 340,000 active; in the data active = activation mostly above about 9.5%, no sharp cut-off; inactive = mostly below about 7.6%
HTR5A inv ag: HTR5A inverse agonism, opioid heterodimer counter-screen; 0.083% of 340,000 active; inhibition, % at 9.3 µM; HTR5A cell line, luminescence; P47898; AID 504634; in the data active = inhibition mostly above about 23%, no sharp cut-off; inactive = mostly below about 18%
MOR-DOR inv ag: inverse agonists of human mu-delta opioid receptor heterodimerization; P35372+P41143; cell-based MOR-DOR heterodimer luminescence, inverse agonism; inhibition, % at 9.3 µM; 0.21% of 340,000 active; AID 504357; in the data active = inhibition above about 22%, passing the limit was not always enough
Target sequence (P35372 whole entry, looked up): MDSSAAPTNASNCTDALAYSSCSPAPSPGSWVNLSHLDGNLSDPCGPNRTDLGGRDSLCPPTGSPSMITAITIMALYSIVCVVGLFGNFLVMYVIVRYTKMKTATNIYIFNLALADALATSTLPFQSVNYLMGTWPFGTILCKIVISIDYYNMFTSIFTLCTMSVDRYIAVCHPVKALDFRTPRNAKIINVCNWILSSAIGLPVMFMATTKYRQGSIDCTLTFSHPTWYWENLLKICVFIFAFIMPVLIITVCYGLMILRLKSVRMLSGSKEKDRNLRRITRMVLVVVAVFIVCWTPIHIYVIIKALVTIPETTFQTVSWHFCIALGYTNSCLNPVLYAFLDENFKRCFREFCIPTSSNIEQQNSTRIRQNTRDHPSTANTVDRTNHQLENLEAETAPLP
Target sequence (P41143 whole entry, looked up): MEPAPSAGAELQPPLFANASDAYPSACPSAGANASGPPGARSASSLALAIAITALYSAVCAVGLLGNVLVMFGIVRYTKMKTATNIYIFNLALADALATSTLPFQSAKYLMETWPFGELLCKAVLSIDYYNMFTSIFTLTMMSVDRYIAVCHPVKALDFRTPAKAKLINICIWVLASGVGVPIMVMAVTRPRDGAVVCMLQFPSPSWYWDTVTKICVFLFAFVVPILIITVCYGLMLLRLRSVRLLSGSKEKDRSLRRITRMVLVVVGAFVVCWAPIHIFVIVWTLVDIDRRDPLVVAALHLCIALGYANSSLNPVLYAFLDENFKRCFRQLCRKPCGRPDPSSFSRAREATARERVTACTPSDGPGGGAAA
MOR-DOR ag: agonists of human mu-delta opioid receptor heterodimerization. AID 504326. activation, % at 9.3 µM. cells, OPRM1-OPRD1 heterodimerization, luminescence. P35372+P41143. 0.3% of 340,000 active; in the data active = activation above about 18%
OPRM1-D1 inv cf: confirmation of human OPRM1-OPRD1 heterodimerization inverse agonists. 20% of 580 active. cells expressing OPRM1/OPRD1 heterodimer, luminescence. AID 504900. shares compounds with MOR-DOR inv ag. inhibition, % at 9.3 µM; in the data active = inhibition above about 32%
HTR5A inv ctr2: HTR5A inverse agonism, opioid heterodimer counter-screen; shares compounds with MOR-DOR inv ag; HTR5A-expressing cells, luminescence; inhibition, % at 9.3 µM; 580 tested, under 10 active; call rule not given here
Each line names hits and unclear results; the compound was inactive in the other large screens (follow-up assays come after a bar, where shown).

Cc1ccc2c(c1)C(=O)C(=O)N2CC(=O)Nc1ccccc1NC(=O)c1ccccn1	MOR-DOR inv ag 47 | OPRM1-D1 inv cf inactive | HTR5A inv ctr2 inactive
C=CCn1c(=O)c2c(nc3n2CC(C)CN3c2cccc(OC)c2)n(C)c1=O (stereo not drawn)	MOR-DOR inv ag 36 | OPRM1-D1 inv cf inactive | HTR5A inv ctr2 inactive
O=C(COC(=O)CN1C(=O)C(=O)c2ccccc21)OCN1C(=O)c2ccccc2C1=O	MOR-DOR inv ag 40 | OPRM1-D1 inv cf inactive | HTR5A inv ctr2 inactive
COc1ccc2nnc(-c3ccccc3)n2n1	none
CC1(C)CN(c2ccccc2)N(C(=O)c2ccc(F)cc2)C1=O	MOR-DOR inv ag 45.7 | OPRM1-D1 inv cf inactive | HTR5A inv ctr2 inactive
COC(=O)c1[nH]c(=O)c2ccccc2c1O	MOR-DOR inv ag 42 | OPRM1-D1 inv cf inactive | HTR5A inv ctr2 inactive
COc1ccc(C(CCN(Cc2ccc(OC)c(OC)c2)C(C)=O)c2ccccc2)cc1 (stereo not drawn)	none
O=C(O)CNS(=O)(=O)Cc1ccccc1	none
Cc1cccc(CSc2[nH]c(=O)ncc2C)c1	none
C=C(C)Cn1c(SCC#N)nc2ccccc2c1=O	none
COc1ccc(-c2nc(-c3cccs3)c(-c3cccs3)[nH]2)cc1OC	MOR-DOR inv ag 30 | OPRM1-D1 inv cf inactive | HTR5A inv ctr2 inactive
Cc1cc(C(=O)OCC(=O)c2cccc([N+](=O)[O-])c2)c2ccccc2n1	MOR-DOR inv ag 60 | OPRM1-D1 inv cf 38 | HTR5A inv ctr2 inactive
Cn1c(/C=C/c2cccc([N+](=O)[O-])c2)c([N+](=O)[O-])c(=O)n(C)c1=O	MOR-DOR inv ag 29.3 | OPRM1-D1 inv cf inactive | HTR5A inv ctr2 inactive
O=C(NNC(=S)NCC1CCCO1)c1cc(Br)ccc1Cl (stereo not drawn)	MOR-DOR inv ag 32.9 | OPRM1-D1 inv cf inactive | HTR5A inv ctr2 inactive
COc1ccc(N=Cc2cc(Cc3ccccc3Cl)cc([N+](=O)[O-])c2O)cc1OC	none
O=C(NCc1ccccn1)c1ccc(Cn2c(=S)[nH]c3ccc(Br)cc3c2=O)cc1	none
COc1ccc(NC(=O)/C(Cl)=C(/Cl)S(=O)Cc2ccc(Cl)cc2)cn1 (stereo not drawn)	MOR-DOR inv ag 41 | OPRM1-D1 inv cf inactive | HTR5A inv ctr2 inactive
O=C(COC(=O)c1ccccc1F)c1ccc(-n2nncc2-c2ccco2)cc1	MOR-DOR inv ag 32.8 | OPRM1-D1 inv cf inactive | HTR5A inv ctr2 inactive
CN(C)C1(CN=Cc2cc(Cl)cc([N+](=O)[O-])c2O)CCCCC1	none
CC(=O)Nc1ccccc1C(=O)C(=O)O	MOR-DOR inv ag 37 | OPRM1-D1 inv cf inactive | HTR5A inv ctr2 inactive
Cn1cnc([N+](=O)[O-])c1S(=O)(=O)Oc1cccc2ccccc12	none
S=C(Cc1ccccc1)Nc1ccccc1	none
O=C1Nc2ccccc2C1(O)Cc1ccncc1 (stereo not drawn)	none
Cc1ccc(C)c(C(=O)c2ccccc2NC(=O)c2ccccn2)c1	none
Cc1ccc(S(=O)(=O)Nc2ccc3nc(C)sc3c2)cc1	none
CCN1C(=O)/C(=C/C=C2/Sc3ccc4ccccc4c3N2CCO)SC1=S	none
Cc1ccccc1NC(=S)NNc1ncc(C(F)(F)F)cc1Cl	MOR-DOR inv ag 46 | OPRM1-D1 inv cf 33 | HTR5A inv ctr2 inactive
CC(Oc1ccccc1)C(=O)N=Nc1c(O)[nH]c2ccc([N+](=O)[O-])cc12 (stereo not drawn)	MOR-DOR inv ag 45 | OPRM1-D1 inv cf inactive | HTR5A inv ctr2 inactive
O=C1Nc2ccc(Cl)cc2C12Nc1ccccc1-c1nnc(SCc3ccccc3F)nc1O2 (stereo not drawn)	MOR-DOR inv ag 50 | OPRM1-D1 inv cf inactive | HTR5A inv ctr2 inactive
O=C(O)CC(Cc1ccccc1)(C(=O)O)c1ccccc1 (stereo not drawn)	none
CCCCCC(=O)NNC(=S)NC(=O)c1ccccc1[N+](=O)[O-]	MOR-DOR inv ag 30 | OPRM1-D1 inv cf inactive | HTR5A inv ctr2 inactive
CC(C(=O)OCC(=O)c1cccc([N+](=O)[O-])c1)N1C(=O)C2C3CCC(C3)C2C1=O (stereo not drawn)	MOR-DOR inv ag 54 | OPRM1-D1 inv cf inactive | HTR5A inv ctr2 inactive
CCOC(=O)c1ccc(N=c2sc(C(=O)OC)cc(=O)n2CCCN2CCOCC2)cc1	none
Cn1c(=O)c2c(nc(N3CCNCC3)n2Cc2cccc3ccccc23)n(C)c1=O	MOR-DOR inv ag 42.3 | OPRM1-D1 inv cf inactive | HTR5A inv ctr2 inactive
Cc1ccc(C(=O)N2CCN(S(=O)(=O)c3ccc(C(C)C)cc3)CC2)s1	none
CC(C)Oc1ccc(C2CC(=O)NC2=O)cc1 (stereo not drawn)	none
CC1Nc2ncnc(N3CCN(c4ccccc4)CC3)c2N(Cc2ccc(Cl)cc2)C1=O (stereo not drawn)	MOR-DOR inv ag 57 | OPRM1-D1 inv cf 33 | HTR5A inv ctr2 63
Cc1ccc(C)c(OCCC(=O)Nc2ccccc2C(=O)NC2CC2)c1	none
Cc1cc(Cl)ccc1NC(=S)N1CCN(Cc2ccc3c(c2)OCO3)CC1	none
O=C(COC(=O)c1cnccn1)c1cccc([N+](=O)[O-])c1	MOR-DOR inv ag 65 | OPRM1-D1 inv cf inactive | HTR5A inv ctr2 inactive
CC(=O)Nc1cccc(-c2csc(Nc3ccc(Cl)cn3)n2)c1	none
O=C(Cc1ccccc1)OCC(=O)c1cccc([N+](=O)[O-])c1	MOR-DOR inv ag 52 | OPRM1-D1 inv cf inactive | HTR5A inv ctr2 inactive
CSCCC(NC(=O)c1ccco1)C(=O)NCc1ccc2c(c1)OCO2 (stereo not drawn)	none
O=C(CSc1nc2ccccc2[nH]1)N1CCN(c2ccccc2)CC1	none
N#CC1(Nc2cccc(Br)c2)C(=O)Nc2ccccc21 (stereo not drawn)	MOR-DOR inv ag 50 | OPRM1-D1 inv cf inactive | HTR5A inv ctr2 inactive
CCCN1CCN(S(=O)(=O)c2ccc3c(c2)NC(=O)C(C)C(=O)N3)CC1 (stereo not drawn)	none
COc1cc(OC)cc(C(=O)NNC(=S)Nc2ccc(S(N)(=O)=O)cc2)c1	MOR-DOR inv ag 34 | OPRM1-D1 inv cf inactive | HTR5A inv ctr2 inactive
COc1ccccc1CN1CC(C(=O)N(C)Cc2ccc(C)o2)CCC1=O (stereo not drawn)	none
O=C(CN1C(=O)C(=O)c2ccccc21)NC1CCCCC1	MOR-DOR inv ag 47 | OPRM1-D1 inv cf 48 | HTR5A inv ctr2 inactive
Cc1ccc(Cn2c(N)c(S(=O)(=O)c3cccs3)c3nc4ccccc4nc32)cc1	none
CN(CC(=O)NC1CCN(Cc2ccccc2)CC1)S(=O)(=O)c1ccc(Cl)cc1	none
OCC1OC(Oc2c[nH]c3ccccc23)C(O)C(O)C1O (stereo not drawn)	MOR-DOR inv ag 58 | OPRM1-D1 inv cf inactive | HTR5A inv ctr2 inactive
CCN(CC(=O)Nc1ccc(OC)cc1)C(=O)CN1C(=O)NC(C)(c2ccc3ccccc3c2)C1=O (stereo not drawn)	none
